Compound activity as filed in PubChem.
Sampled rows, rich in hits. Any-hit rate of the full collection: about 21%.
IL1B secr inh: blocks inflammasome-driven IL-1 beta release; THP-1 LPS/ATP IL-1B secretion, AlphaLISA, 16 h; hits give low values; activity change, % at 57.5 µM; actives 4.7% (n = 360,000); in the data active = activity change below about -50%; inconclusive = mostly about -30% to -49%
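THP-1 cells pretreated 1 hr with compounds (up to 57.5 uM final), then stimulated with LPS (250 ng/mL final) plus ATP (1.25 mM final); secreted IL-1B measured by AlphaLISA after 16 hr, decreased signal indicating inhibition.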
RORg inh: ROR gamma (mouse) transcription inhibition; P51450; Drosophila S2 Gal4-RORgamma UAS-luciferase reporter, 20 h; Potency, µM (highest dose often 53.6 µM), for the others: top-dose activity change, negative = inhibition, actives largely listed as inhibitors; actives 5.4% (n = 310,000); AID 2551; note: potency is the fitted concentration of half-maximal effect; nearly all actives have a fitted effect of over 60% in size
Target sequence (P51450 whole entry, looked up, the tested form may be a part): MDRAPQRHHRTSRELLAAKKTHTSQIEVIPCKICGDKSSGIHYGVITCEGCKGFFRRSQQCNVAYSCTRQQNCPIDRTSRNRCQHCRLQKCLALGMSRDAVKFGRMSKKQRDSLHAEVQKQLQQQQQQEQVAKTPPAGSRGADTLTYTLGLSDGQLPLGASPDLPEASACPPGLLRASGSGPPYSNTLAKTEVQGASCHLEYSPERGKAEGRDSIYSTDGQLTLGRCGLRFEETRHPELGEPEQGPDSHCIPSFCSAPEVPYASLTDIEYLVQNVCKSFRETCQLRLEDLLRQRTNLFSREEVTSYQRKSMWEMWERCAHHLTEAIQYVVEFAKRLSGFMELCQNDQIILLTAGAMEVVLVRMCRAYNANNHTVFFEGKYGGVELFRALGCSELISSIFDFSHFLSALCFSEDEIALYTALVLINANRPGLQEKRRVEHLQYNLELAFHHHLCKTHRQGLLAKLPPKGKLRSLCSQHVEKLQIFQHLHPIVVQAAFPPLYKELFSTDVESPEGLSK
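Stable Schneider cell line, Gal4 DNA-binding domain fused to ROR gamma, UAS-luciferase. Cmpd 1 hr RT → CuSO4 700 uM final → 20 hr RT → luciferase reagent 10 min → luminescence.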
ELG1 repair inh: blocks ELG1-dependent DNA repair in HEK293T cells; Potency, µM (titrated, usually from 46.1 µM), inactives show at the top dose activity change, negative = inhibition, actives largely listed as inhibitors; actives 2.3% (n = 330,000); HEK293T ELG1-luciferase reporter, luminescence, 16 h; DNA damage induced by 5-fluorouridine; note: potency is the fitted concentration of half-maximal effect; nearly all actives have a fitted effect of over 55% in size
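Overnight (16 hr) co-exposure of 2,000 cells/well to 5-fluorouridine and compound at 37 °C preceded detection. Luciferase was quantified via ONE-Glo luminescence; loss of signal denotes inhibition.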
TDP1 cell CPT: growth inhibition of DT40 Tdp1-/-;hTDP1 cells with camptothecin (screen for TDP1 inhibitors); actives 12% (n = 420,000); Potency, µM (titrated, usually from 46.2 µM), without a hit: at the top dose activity change, negative = growth inhibition, hits mostly inhibitors; chicken DT40 Tdp1-/-;hTDP1 cells + 20 nM CPT, ATP luminescence, 48 h; note: potency is the fitted concentration of half-maximal effect; nearly all actives have a fitted effect of over 55% in size
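Cell growth measured by CellTiter-Glo luminescence after a minimum 48 h, 37 C compound exposure with 20 nM CPT in Tdp1-knockout DT40 cells stably expressing hTDP1, seeded 400/well; qHTS titration format.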
TDP1 cell noCPT: qHTS for Inhibitors of human tyrosyl-DNA phosphodiesterase 1 (TDP1): qHTS in cells in absence of CPT; DT40 Tdp1-/- hTDP1 cells, no CPT, ATP luminescence, 48 h; Potency, µM (doses to about 46.2 µM), for the others: at the top dose activity change, negative = growth inhibition, usual class: inhibitors; actives 15% (n = 420,000); note: potency is the fitted concentration of half-maximal effect; nearly all actives have a fitted effect of over 55% in size
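Growth kinetics read by CellTiter-Glo luminescence after ≥48 hr at 37 °C. Cells: DT40 Tdp1-/- stably carrying human TDP1, 400 per well, compound exposure in the absence of CPT (DMSO vehicle).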
Gal4-VP16 FLuc: inhibits Gal4-VP16 luciferase reporter, ROR gamma counter-screen; Drosophila S2 Gal4-VP16 UAS-luciferase, luminescence, 20 h; Potency, µM (highest dose often 53.6 µM), for inactives: top-dose activity, negative = inhibition, hits mostly inhibitors; actives 3.5% (n = 310,000); AID 2546;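 note: Gal4-VP16 expression switched on by copper sulfate through the metallothionein promoter; potency is the fitted concentration of half-maximal effect; nearly all actives have a fitted effect of over 50% in size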
* marks the source's active call; other numbers are inactive results; ? = inconclusive; / = not tested or not shown; ! = not active in a repeat. Unless noted, calls come from the whole dose curve; as a rule, active = well fitted curve in the direction sought with a large enough effect; inconclusive = small, poorly fitted or top-dose-only effect, or another doubt; inactive = no such curve, though single readings can be large; an effect the other way counts as inactive or inconclusive. % is set by controls: 0 for no effect and ±100 for the full control effect.

SMILES	IL1B secr inh	RORg inh	ELG1 repair inh	TDP1 cell CPT	TDP1 cell noCPT	Gal4-VP16 FLuc
CCN(CC)CCn1c2ccccc2c2cnc(N)c(C#N)c21	-104*	0.18µM*	?	?	21µM*	-63%
Cc1ccc(OCCn2cc(C(=O)C3CCCCC3)c3ccccc32)cc1	/	/	/	21µM*	18µM*	/
N=c1sccn1CC(=O)Nc1cccc(S(N)(=O)=O)c1	-24	8%	0%	8%	11%	-8%
Cc1cc(OC(F)F)ccc1NC(=O)Nc1ccc([N+](=O)[O-])cc1	?	-92%	?	15µM*	18µM*	?
COc1ccccc1CNC(=O)C1CCN(S(=O)(=O)c2ccc3c(c2)CC(C)N3C(C)=O)CC1 (stereo not given)	29	0%	?	-8%	5%	-4%
O=C(O)CSc1c(Cl)c(=O)oc2ccc(Cl)cc12	10	/	/	-5%	2%	/
COc1ccc(NC(=O)c2oc3c(c2C)-c2nn(Cc4ccccc4Cl)cc2CC3)cc1OC	/	/	/	21µM*	21µM*	/
COc1ccccc1N1CCN(C(=O)c2ccc3c(c2)N(Cc2ccccc2)C(=O)c2ccccc2S3(=O)=O)CC1	/	/	/	?	12µM*	/
O=C(NCCc1nnc2n1CCN(Cc1ccc3c(c1)CCO3)CC2)c1ccco1	/	/	/	-5%	-8%	/
CC[N+](C)(C)c1ccc(/C=C/c2ccnc3ccccc23)cc1	/	/	/	0.079µM*	0.11µM*	/
O=C1C2=C(S[C@@H]3O[C@H](CO)[C@@H](O)[C@H](O)[C@H]3O2)C(=O)c2ccccc21	/	-33%	/	0.65µM*	0.65µM*	-15%
COCCn1c(=O)c(-c2ccccc2)nc2cnc(Nc3ccccc3)nc21	/	-2%	/	12%	-10%	2%
CC1CCn2c(nc3cc(C(=O)NCc4ccc(F)cc4)ccc32)C1 (stereo not given)	/	/	/	-24%	?	/
CCN(CC)CCNC(=O)c1ccc(NC(=O)c2ccc(Cl)c(S(=O)(=O)N3CCCCCC3)c2)cc1	-104*	?	?	?	?	?
CCC(=O)Nc1nnc(SCC(=O)c2ccc3c(c2)Cc2ccccc2-3)s1	10	2%	34%	?	-29%	-4%
COc1cccc(NC(=O)Nc2ccc3c(c2)N(C)C(=O)CS3)c1	?	6%	?	?	21µM*	14%
O=C(Nc1ccc(C(F)(F)F)cc1)c1ccccc1	-2	/	?	-7%	-14%	/
CCN1CCc2c(OCC(=O)N3N=C(c4cccs4)CC3c3ccc(F)cc3)cccc2C1=O (stereo not given)	-57*	17%	?	21µM*	18µM*	-12%
COc1ccccc1CCNC(=O)c1cccc(NC(=O)CC2SC(N3CCCCC3)=NC2=O)c1 (stereo not given)	-12	/	/	?	?	/
NC(N)=NCCN1CCCCCCC1	/	/	/	?	-27%	/
O=C(O)CC(c1ccccc1)c1ccc2c(c1)OCO2 (stereo not given)	1	/	/	-7%	-13%	/
COc1cc2nc(CN(C)CC(=O)Nc3ccc(N4CCOCC4)cc3)[nH]c(=O)c2cc1OC	-11	5%	?	-3%	?	?
CCOc1cc(N2CCOCC2)c(OCC)cc1NC(=O)Cn1nc(C)c([N+](=O)[O-])c1C	-2	/	14%	-9%	?	/
O=C(NC(=S)Nc1cc(C(F)(F)F)ccc1N1CCOCC1)c1ccco1	?	1.4µM*	5%	?	?	11µM*
COc1ccc(C2/C=C\CN(C(=O)NC34CC5CC(CC(C5)C3)C4)CC(=O)N2Cc2ccc(F)cc2)cc1 (stereo not given)	29	7%	13%	23µM*	?	-10%
SMILES	IL1B secr inh	RORg inh	ELG1 repair inh	TDP1 cell CPT	TDP1 cell noCPT	Gal4-VP16 FLuc
CCOC(=O)c1ccc(OS(=O)(=O)c2ccccc2)c(OC)c1	8	3%	?	21µM*	?	14%
COc1ccc(-c2ccc3c(N)c(C(=O)Nc4cccc(C)c4)sc3n2)cc1	/	/	/	16µM*	?	/
COC(=O)c1ccc(CSc2nnc(CNC(=O)COc3ccc(Cl)cc3)o2)o1	-11	14%	-18%	16µM*	?	11%
Cc1cccc(NC(=O)c2nc[nH]c2C(=O)NCCCCCNC(=O)OC(C)(C)C)c1	-75*	/	21µM*	15µM*	16µM*	/
CCOC(=O)Cc1[nH]nc2c1C(c1ccsc1)C(C#N)=C(N)O2 (stereo not given)	-65*	-1%	?	?	?	-19%
CCNc1nc(NCC)nc(N/N=C/c2ccc([N+](=O)[O-])o2)n1	7	?	0%	16µM*	16µM*	-10%
COc1ccc(OCC(=O)Nc2ccccc2-c2ccccc2)cc1	21	-17%	1%	?	?	-13%
CCCCN1C(Nc2ccccc2)=NC[C@@H]1Cc1ccccc1	-15	/	-20%	23µM*	?	/
O=c1ccc2ccc(Oc3ccc([N+](=O)[O-])cc3[N+](=O)[O-])cc2o1	/	10µM*	?	/	/	?
CCc1nc2c(OCc3ccc(Cl)cc3)cccn2c1N(C)C(=O)c1ccc(C)cc1	?	/	/	18µM*	18µM*	/
Cc1ccc(CN(C(=O)COc2ccc(C(C)(C)C)cc2)C2CCS(=O)(=O)C2)o1 (stereo not given)	/	/	/	?	21µM*	/
O=C(CCc1nnc2n(CCc3ccccc3)c(=O)c3ccccc3n12)NCCCN1CCCCC1	?	-3%	-1%	?	?	8%
COc1ccc(Nc2cc(C)c3ccc(O)cc3n2)cc1	-50*	?	7%	23µM*	16µM*	?
Cc1c2cnn(CC(=O)NCC(C)c3ccccc3)c(=O)c2c(C)n1Cc1cccc(Cl)c1 (stereo not given)	/	/	/	-3%	?	/
Cc1scc(C(=O)N/N=C/c2ccco2)c1C	-8	-38%	?	-22%	-13%	-5%
Cc1ccc(-n2nc(C)c3c(C)cc(=O)n(CC(=O)N4CCCc5ccccc54)c32)cc1	/	/	/	-7%	3%	/
Cc1ccc(C(=O)N/N=C2\CC3CC=CC23)c(C)c1 (stereo not given)	-7	-27%	25%	-2%	-3%	1%
CC(=O)NCCc1ccc(C(=O)COC(=O)C2CCCCC2)cc1	3	/	?	-14%	-17%	/
CSc1ccc(/C=C/c2nc3ccccc3n2S(=O)(=O)c2ccc(F)c(C)c2)cc1	/	/	/	18µM*	21µM*	/
